# KCNQ2 enhance: potentiators of rat KCNQ2 potassium channel; O88943; CHO-K1 KCNQ2, FluxOR thallium flux fluorescence; active compounds read high; B-score at 10 µM; hit rate 0.54% among 310,000;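 active = fluorescence ratio B-score at least 3 SD of library B-scores, with initial fluorescence B-score within 3 of them, cut at about 5.3 in these data; same plate scores as AID 2156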;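 note: B-score of peak minus minimum over baseline fluorescence ratio after K+ and Tl+ stimulus; positive B-score means potentiation of KCNQ2 with more thallium influx and brighter signal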
# Target sequence (O88943 whole entry, looked up): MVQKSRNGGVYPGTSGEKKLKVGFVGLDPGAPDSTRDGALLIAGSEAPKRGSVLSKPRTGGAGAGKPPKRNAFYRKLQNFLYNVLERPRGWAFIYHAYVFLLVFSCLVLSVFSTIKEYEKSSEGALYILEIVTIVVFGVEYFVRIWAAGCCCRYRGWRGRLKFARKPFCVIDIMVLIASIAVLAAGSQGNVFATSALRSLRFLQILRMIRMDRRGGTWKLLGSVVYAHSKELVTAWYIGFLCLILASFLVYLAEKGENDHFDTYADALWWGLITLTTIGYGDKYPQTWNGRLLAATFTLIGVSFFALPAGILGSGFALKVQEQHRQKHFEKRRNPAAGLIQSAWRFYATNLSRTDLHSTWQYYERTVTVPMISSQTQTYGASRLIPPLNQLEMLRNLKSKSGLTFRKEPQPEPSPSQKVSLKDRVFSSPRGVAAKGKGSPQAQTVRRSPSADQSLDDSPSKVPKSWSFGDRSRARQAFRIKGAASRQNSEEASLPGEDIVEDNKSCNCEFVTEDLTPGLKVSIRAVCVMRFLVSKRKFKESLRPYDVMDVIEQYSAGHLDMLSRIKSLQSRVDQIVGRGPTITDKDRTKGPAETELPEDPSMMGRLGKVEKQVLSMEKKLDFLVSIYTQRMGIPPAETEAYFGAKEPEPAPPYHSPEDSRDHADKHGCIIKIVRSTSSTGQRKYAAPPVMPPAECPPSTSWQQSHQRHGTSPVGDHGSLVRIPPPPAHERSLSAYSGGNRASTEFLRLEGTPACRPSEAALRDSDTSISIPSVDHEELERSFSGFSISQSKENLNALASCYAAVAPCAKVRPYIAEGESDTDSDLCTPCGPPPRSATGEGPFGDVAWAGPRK
# KCNQ2 inh: inhibitors of rat KCNQ2 potassium channel | O88943 | CHO-K1 KCNQ2, FluxOR thallium flux, 20 min; active compounds read low | B-score at 10 µM | hit rate 1.1% among 310,000;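 active = fluorescence ratio B-score at most minus 3 library SDs, with starting brightness B-score within 2 library SDs, cut at about -5.5 in these data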
# The depositor's hits bear a star; i = inactive; . = no result shown. A selection: hits, their analogues and other compounds. The true share with any hit is near 1.6%.
SMILES,KCNQ2 enhance,KCNQ2 inh
O=C(c1ccc(F)cc1)C1CCN(C(=O)c2ccccc2F)CC1,0.55,i
CCOc1ccccc1OCC(=O)N/N=C(\C)Cc1ccc(OC)cc1,0.09,i
O=C(Oc1c(-c2ccccc2Cl)oc2ccccc2c1=O)c1ccc(Cl)cc1,-6.94,-6.94*
CSc1ccc(S(=O)(=O)NCc2ccccc2)cc1,.,i
O=C(NC(=S)Nc1ccc(CN2CCCCC2)cc1)c1cccc(OCc2ccccc2)c1,-6.05,-6.05*
CS/C(N)=N/S(=O)(=O)c1ccc(NC(C)=O)cc1,1.11,i
Cc1ccc(C(=O)N/C(=C\c2ccc(-c3cccc([N+](=O)[O-])c3)o2)C(=O)NCCCN(C)C)cc1,1.69,i
CNc1ccccc1C(=O)OC(C)C(=O)Nc1ccc(Cl)cn1 (stereo not drawn),0.65,i
COc1ccccc1C(=O)Nc1ccc(-c2nnn(CC(=O)NCc3ccco3)n2)cc1,0.17,i
Cc1ccc(S(=O)(=O)Nc2cccc3ncccc23)cc1,.,i
CCOC(=O)c1c(NC(=O)/C=C/C(=O)O)sc(C)c1-c1ccc(C(C)(C)C)cc1,7*,i
CCOc1ccc2nc(N3C(=O)/C(=C/c4ccccc4)NC3=S)sc2c1,20.5*,i
CCc1ccccc1Nc1nc(N)nc(CSCC(=O)Nc2ccc(C)c(C)c2)n1,19.4*,i
COc1ccc(C2CC(C)(c3ccc(OC)cc3OC)Nc3ccccc3N2)c(OC)c1 (stereo not drawn),-6.4,-6.4*
Cc1cc(CNC(=O)COc2ccc(F)cc2Cl)cc(C)c1O,.,i
CCCCn1c(N)c(N(CCOC)C(=O)COC(=O)CCOc2ccccc2C)c(=O)[nH]c1=O,2.36,i
CCCCN(c1ccccc1)S(=O)(=O)N(C)C,.,i
O=C(Nc1ccc(F)cc1F)c1sccc1SCc1cccc(C(F)(F)F)c1,-5.94,-5.94*
CC(C)C(=O)N1CCN(c2ccccc2NC(=O)c2cccc(Cl)c2)CC1,-6.58,-6.58*
CC(NC(=O)/C=C/c1ccc(Br)cc1)c1ccccc1 (stereo not drawn),4.22,i
Cn1c2ccccc2c2cc(/C=N/NC(=O)c3cc(O)ccc3O)ccc21,-7.17,-7.17*
O=C(COc1ccccc1)NC1CCN(Cc2ccccc2)CC1,.,i
CCOC(=O)c1c(NC(=O)c2ccccc2N(C)S(=O)(=O)c2ccccc2)sc2c1CCCC2,.,i
Cc1ccc(S(=O)(=O)N2CC(O)CC2C(=O)OCC(=O)c2ccccc2Cl)cc1C (stereo not drawn),0.79,i
CC(C)(C)N(Cc1ccccc1)C(=O)CCc1ccccc1,-6.58,-6.58*
SMILES,KCNQ2 enhance,KCNQ2 inh
CN(CC(=O)Nc1ccccc1Oc1ccccc1)Cc1ccccc1F,.,i
C=C1CCN([C@@H](Cc2ccccc2)C(=O)NCc2ccc(Cl)c(Cl)c2)S(=O)(=O)c2ccccc21,-6.18,-6.18*
Cc1ccc(C)c(NC(=O)C[n+]2ccccc2)c1,.,i
COc1cccc(-n2c(SCc3cc(=O)oc4cc(O)c(O)cc34)nc3ccccc3c2=O)c1,-6.11,-6.11*
Cc1cc(C)c(NC(=O)COC(=O)/C=C/c2cccs2)c(C)c1,0.27,i
O=C(NC(=S)Nc1cccnc1)c1ccccc1,0.03,i
CC(C)CC(=O)NC(=S)Nc1ccc(NC(=O)c2cccs2)cc1,0.67,i
Oc1ccc(-c2nc(-c3ccc(O)c(O)c3)cs2)cc1,-5.56,-5.56*
CCOc1ccccc1C(=O)N[C@H](C(=O)OCc1cc(=O)oc2cc(C)ccc12)C(C)C,.,i
O=C(COC(=O)CC(c1ccccc1)c1ccccc1)NCc1ccc(Cl)cc1,.,i
CNc1nc(NC#N)nc(SC)n1,.,i
O=C(NNC(=O)c1ccco1)c1cccc(Br)c1,1.56,i
Cc1ccc(S(=O)(=O)NCCC(=O)N2CCCCCCC2)cc1,.,i
COc1ccc(C(=O)Nc2c(O)ccc3ccccc23)cc1OC,0.97,i
C=CCc1ccc(OCCn2cccc2C=O)c(OC)c1,7.61*,i
CN1CCN(S(=O)(=O)c2cccc(C(=O)Nc3cc(Cl)ccc3N3CCOCC3)c2)CC1,-7.48,-7.48*
c1ccc(CCNc2nc(-c3ccncc3)nc3ccccc23)cc1,.,i
O=C(CCC(=O)c1cccs1)NCc1cccc(Cl)c1,-6.29,-6.29*
O[C@H]1COC2C1OC[C@@H]2O (stereo partly drawn),.,i
Cc1occc1C(=O)Nc1ccccc1NC(=O)c1ccoc1C,0.04,i
CCOCCCNC(=O)C(NC(=O)c1ccc(NC(C)=O)cc1)c1ccc(OC)cc1 (stereo not drawn),0.63,i
O=C(NC(=S)N1CCN(c2ccc(Cl)cc2[N+](=O)[O-])CC1)c1ccco1,.,i
CC(=O)Nc1cccc(NC(=O)CSc2ncc(-c3ccc(Cl)cc3)n2Cc2ccco2)c1,-6.64,-6.64*
CC(OC(=O)/C=C/c1ccc2ccccc2n1)C(=O)Nc1ccc(S(N)(=O)=O)cc1 (stereo not drawn),0.33,i
CCOc1ccc(NC(=S)N2CCC(C(N)=O)CC2)cc1,0.07,i
SMILES,KCNQ2 enhance,KCNQ2 inh
C=CCOc1ccc(C(c2c(O)nc(SC)[nH]c2=O)c2c(O)nc(SC)[nH]c2=O)cc1,1.27,i
CC1C(=O)Nc2ccc(S(=O)(=O)N3CCN(c4cccc(C(F)(F)F)c4)CC3)cc2NC1=O (stereo not drawn),.,i
O=C(COc1ccc2c(c1)OCO2)NC12CC3CC(CC(C3)C1)C2,.,i
O=Nc1c(O)n(Cc2ccc(Cl)cc2Cl)c2ccccc12,-7.99,-7.99*
Cc1ccc2c(c1)cc(CN(Cc1ccco1)C(=O)N1CCOCC1)c1nnnn12,-8.82,-8.82*
Fc1ccccc1C1CC(c2ccco2)=Nc2ccccc2S1 (stereo not drawn),-7.27,-7.27*
COc1ccccc1NC(=O)c1ccc2nc(-c3ccccc3)c(-c3ccccc3)nc2c1,-7.07,-7.07*
CC1(C)CC(=O)C(C(C2=C(O)CC(C)(C)CC2=O)c2cccnc2)C(=O)C1 (stereo not drawn),0.16,i
O=C(NN=C(Cc1ccccc1)Cc1ccccc1)c1ccccc1O,1.4,i
Clc1ccc(Sc2cc(Cl)c(-c3ccccc3)nn2)cc1,0.05,i
CC(=O)c1nn(-c2ccc(Cl)cc2)c(=O)[nH]c1=O,.,i
Cn1c(N)c(C(=O)c2ccc(Cl)cc2)c(=O)n(C)c1=O,1.14,i
Cc1cccc(C(=O)N2CCN(Cc3nc4sc5c(c4c(=O)[nH]3)CCCC5)CC2)c1,0.4,i
COC(=O)C1=C(C(=O)OC)[C@@H]2Nc3ccccc3[C@@]23C[C@@H](C(=O)OC)N(C(=O)C2CCC2)C3=N1,1.2,i
CC(C)CC(=O)NC(Nc1ccccc1F)C(Cl)(Cl)Cl (stereo not drawn),.,i
Cc1cc(=O)n2nc(N3CCC(C(=O)NCc4ccccc4Cl)CC3)sc2n1,0.24,i
Cc1occc1C(=O)NCCCCNC(=O)c1ccoc1C,0.46,i
CCc1nc(N(CC)CC)c2oc3ccccc3c2n1,.,i
CN(C)c1ccc(C(=O)Nc2ccc(O)c3c(=O)cc(-c4ccccc4Cl)oc23)cc1,-5.85,-5.85*
NC(=O)COC(=O)c1ccc(-c2ccccc2)cc1,2.06,i
COC(=O)c1ccc(-n2c(C)ccc2-c2ccccc2)cc1,-6.6,-6.6*
CCC1=Nc2cc(C(=O)N3CCCCC3)ccc2Sc2ccc(C)cc21,-5.87,-5.87*
CCOC(=O)N1CCC(N2CCN(S(=O)(=O)c3ccc4ccccc4c3)CC2)CC1,.,i
CCCC1c2ccc(C)n2CCN1C(=O)Nc1ccccc1Cl (stereo not drawn),-7.17,-7.17*
COc1ccc(/C=C2\SC(=O)NC2=S)cc1OC,5.9*,i

# Bioassay records deposited in PubChem by Johns Hopkins Ion Channel Center.
